Laboratory results as given in PubChem BioAssay (Tox21).
Several values for one entry are separate records, joined by “and”; a condition that tells them apart may be missing. Identical values can stand only once. Records with an inconclusive call do not appear. A call without a number means that no potency is given here. Where a structure was tested more than once in an assay, its records may differ in their call. Activity calls are given as the source filed them. Unless noted, the call rests on the fitted dose curve; in most records, active means well fitted curve in the direction sought with a large enough effect in the repeat runs; inconclusive means weak or mixed curves; inactive means no such curve, though single readings can be large; an effect the other way counts as inactive or inconclusive. Positions of bridges follow the written chain, without caps; N, C: chain ends. Non-standard residues stand in square brackets, D forms with d. Residues, ends and D or L forms follow the SMILES beside them. *: point of attachment. Dab(CH2SO3H) = N[C@@H](CCNCS(=O)(=O)O)C(=O)O; X3 = CC[C@@H](C)CCCCC(=O)*; Dab = NCC[C@H](N)C(=O)O

Columns and labels:
[1] = qHTS assay to identify aromatase inhibitors - cell viability counter screen (AID 743084);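 further: cells stimulated with testosterone during compound exposure; nearly all actives have a fitted effect of over 55% in size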; further: potency means the concentration at half of the fitted maximal effect
[2] = molecular target: Aryl hydrocarbon receptor (Homo sapiens) (UniProt P35869); assay: qHTS assay to identify small molecule that activate the aryl hydrocarbon receptor (AhR) signaling pathway (AID 743085); further: nearly all actives have a fitted effect of over 15% in size; further: potency means the concentration at half of the fitted maximal effect;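 on activation: HG2L7.5c1 human HepG2 liver cells with stably integrated DRE-driven firefly reporter; series mostly up to about 70 µM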
Procedure, shortened: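 HepG2 cells stably carrying a 20-DRE firefly luciferase reporter (HG2L7.5c1) treated with compound for 24 hr at 37C. Luciferase read by ONE-Glo luminescence, with CellTiter-Fluor viability read first.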

[3] = qHTS assay to identify small molecule that activate the aryl hydrocarbon receptor (AhR) signaling pathway - cell viability counter screen (AID 743086); further: nearly all actives have a fitted effect of over 45% in size; further: potency means the concentration at half of the fitted maximal effect
Procedure, shortened: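 Cytotoxicity counter screen: CellTiter-Fluor signal (30 min, 37 C) in 4000 HepG2 cells/well carrying the DRE-luciferase reporter, following 24 h compound exposure at 37 C.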

[4] = molecular target: Peroxisome proliferator-activated receptor gamma (Homo sapiens) (UniProt P37231); assay: qHTS assay to identify small molecule agonists of the peroxisome proliferator-activated receptor gamma (PPARg) signaling pathway (AID 743094; active means well fitted activation curve with a large enough effect in the signal ratio in the repeat runs, not every such curve was filed as active; the % refers to the signal ratio)
Procedure, shortened: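 Stably transfected HEK293H cells (GeneBLAzer PPARg UAS-bla) were incubated with test substances for 17 h at 37C after a 5 h pre-incubation; beta-lactamase activity was then detected by FRET substrate fluorescence.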

Peroxisome proliferator-activated receptor gamma (Homo sapiens), sequence (P37231 whole entry, looked up): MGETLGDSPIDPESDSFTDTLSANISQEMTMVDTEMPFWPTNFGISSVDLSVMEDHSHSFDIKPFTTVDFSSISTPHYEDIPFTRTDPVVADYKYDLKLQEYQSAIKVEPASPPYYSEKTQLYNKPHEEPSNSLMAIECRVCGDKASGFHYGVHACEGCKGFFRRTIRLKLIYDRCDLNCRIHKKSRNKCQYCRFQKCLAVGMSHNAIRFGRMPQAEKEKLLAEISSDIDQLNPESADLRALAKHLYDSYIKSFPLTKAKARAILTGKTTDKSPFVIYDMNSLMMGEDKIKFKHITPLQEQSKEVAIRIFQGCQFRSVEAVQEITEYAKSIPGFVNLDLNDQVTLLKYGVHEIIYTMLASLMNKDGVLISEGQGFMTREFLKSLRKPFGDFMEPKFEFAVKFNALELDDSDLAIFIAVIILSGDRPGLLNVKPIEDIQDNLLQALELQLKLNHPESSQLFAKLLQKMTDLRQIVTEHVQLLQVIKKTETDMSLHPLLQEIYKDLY
Aryl hydrocarbon receptor (Homo sapiens), sequence (P35869 whole entry, looked up): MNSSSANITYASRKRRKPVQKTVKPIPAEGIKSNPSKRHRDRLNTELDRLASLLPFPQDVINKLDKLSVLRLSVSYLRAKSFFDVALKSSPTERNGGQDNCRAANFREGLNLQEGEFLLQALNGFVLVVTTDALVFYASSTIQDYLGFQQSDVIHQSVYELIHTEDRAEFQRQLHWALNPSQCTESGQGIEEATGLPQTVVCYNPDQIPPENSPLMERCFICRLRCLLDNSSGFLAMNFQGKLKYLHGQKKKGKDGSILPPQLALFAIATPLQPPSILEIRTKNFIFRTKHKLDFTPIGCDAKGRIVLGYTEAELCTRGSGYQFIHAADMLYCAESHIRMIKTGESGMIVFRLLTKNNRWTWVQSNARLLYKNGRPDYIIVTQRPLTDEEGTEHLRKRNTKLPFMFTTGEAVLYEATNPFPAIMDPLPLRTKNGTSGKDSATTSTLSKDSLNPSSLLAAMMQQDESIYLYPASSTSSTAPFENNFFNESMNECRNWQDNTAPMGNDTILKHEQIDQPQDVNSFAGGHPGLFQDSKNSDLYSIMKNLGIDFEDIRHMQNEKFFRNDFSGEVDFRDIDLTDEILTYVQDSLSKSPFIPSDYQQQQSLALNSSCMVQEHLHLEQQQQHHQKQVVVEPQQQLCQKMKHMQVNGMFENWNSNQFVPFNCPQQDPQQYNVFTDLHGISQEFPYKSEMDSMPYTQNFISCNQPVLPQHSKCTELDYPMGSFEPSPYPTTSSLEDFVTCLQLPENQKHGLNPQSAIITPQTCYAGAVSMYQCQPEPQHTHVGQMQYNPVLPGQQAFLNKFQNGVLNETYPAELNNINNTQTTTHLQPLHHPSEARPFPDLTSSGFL

SMILES	Potency [1]	Potency [2]	Potency [3]	Potency [4]
CCN(CC)CC#CCOC(=O)C(O)(c1ccccc1)C1CCCCC1 (stereo not given)	11.9 µM (active)	inactive	18.8 µM (active)	
COc1cccc2c1[C@@H]1CN(CCCCn3c(=O)[nH]c4c(sc5ncc(-c6ccccc6)nc54)c3=O)C[C@@H]1CO2	26.6 µM (active)			
C[C@]12O[C@H](C[C@]1(O)CO)n1c3ccccc3c3c4c(c5c6ccccc6n2c5c31)CNC4=O	23.7 µM (active)	0.531 µM (active)	18.8 µM (active)	
CC1(C)C[C@@H]1C(=O)N/C(=C\CCCCSC[C@H](N)C(=O)O)C(=O)O	inactive	inactive	inactive	
Cc1onc(-c2c(F)cccc2Cl)c1C(=O)N[C@@H]1C(=O)N2[C@@H]1SC(C)(C)[C@@H]2C(=O)O	inactive	inactive	inactive	inactive
CC[C@@H](C)CCCCC(=O)N[C@@H](CCNCS(=O)(=O)O)C(=O)N[C@H](C(=O)N[C@@H](CCNCS(=O)(=O)O)C(=O)N[C@H]1CCNC(=O)[C@H]([C@@H](C)O)NC(=O)[C@H](CCNCS(=O)(=O)O)NC(=O)[C@H](CCNCS(=O)(=O)O)NC(=O)[C@H](CC(C)C)NC(=O)[C@@H](CC(C)C)NC(=O)[C@H](CCNCS(=O)(=O)O)NC1=O)[C@@H](C)O (X3-[Dab(CH2SO3H)]T[Dab(CH2SO3H)][Dab][Dab(CH2SO3H)][dL]L[Dab(CH2SO3H)][Dab(CH2SO3H)]T; lactam 4-C)	inactive	inactive	inactive	
CCCOC(=O)c1ccccc1O	inactive	inactive	inactive	
Nc1c(CC(=O)O)cccc1C(=O)c1ccccc1	inactive	inactive	inactive	
CC[C@H]1OC(=O)[C@H](C)C(=O)[C@H](C)[C@@H](O[C@@H]2O[C@H](C)C[C@H](N(C)C)[C@H]2O)[C@](C)(OC)C[C@@H](C)C(=O)[C@H](C)[C@H]2N(CCCCn3cnc(-c4cccnc4)c3)C(=O)O[C@]12C	inactive and 15 µM (active)	inactive	inactive and 21.1 µM (active)	inactive
CCOC(=O)Cc1ccc(-c2ccccc2)cc1	inactive	inactive	inactive	
CC1(C)S[C@@H]2[C@H](NC(=O)[C@H](N)c3ccc(O)cc3)C(=O)N2[C@H]1C(=O)O	inactive	inactive	inactive	
O=C(O)COc1ccc(C(=O)c2cccs2)c(Cl)c1Cl	inactive	inactive	inactive	inactive
CC/C=C\C/C=C\C/C=C\C/C=C\C/C=C\CCCC(=O)O	inactive	inactive	inactive	
CO[C@H]1C[C@@H]2CC[C@@H](C)[C@@](O)(O2)C(=O)C(=O)N2CCCC[C@H]2C(=O)O[C@H]([C@H](C)C[C@@H]2CC[C@@H](O)[C@H](OC)C2)CC(=O)[C@H](C)C=C(C)[C@@H](O)[C@@H](OC)C(=O)[C@H](C)C[C@H](C)/C=C/C=CC=C1C	23.7 µM (active) and 26.6 µM (active)	inactive	13.3 µM (active) and 26.6 µM (active)	
CO[C@H](C(=O)[C@@H](O)[C@@H](C)O)C1Cc2cc3cc(O[C@H]4C[C@@H](O[C@H]5C[C@@H](O)[C@H](O)[C@@H](C)O5)[C@@H](O)[C@@H](C)O4)c(C)c(O)c3c(O)c2C(=O)[C@H]1O[C@H]1C[C@@H](O[C@H]2C[C@@H](O[C@H]3C[C@](C)(O)[C@H](O)[C@@H](C)O3)[C@H](O)[C@@H](C)O2)[C@H](O)[C@@H](C)O1 (stereo not given in full)	inactive	0.237 µM (active)		
CN=C(N)NCCC[C@H](N)C(=O)O	inactive	inactive	inactive	

SMILES	Potency [1]	Potency [2]	Potency [3]	Potency [4]
CCOc1ccc(S(=O)(=O)O)c2cccnc12	inactive	inactive	inactive	
CCc1ncnc2cc(OC)c(OC)cc12	inactive	inactive	inactive	
C=C1[C@H](CO)[C@@H](O)C[C@@H]1n1cnc2c(=O)[nH]c(N)nc21	inactive	inactive	inactive	inactive
CCCCCCCC/C=C\CCCCCCCC(=O)N(CCO)CCO	inactive	inactive	inactive	
CCOC(=O)COc1ccc2c(=O)cc(-c3ccccc3)oc2c1	inactive	inactive	inactive	inactive
CNCCC=C1c2ccccc2CCc2ccccc21	inactive	inactive		
CCC(NC(C)C)C(O)c1ccc(O)c(O)c1 (stereo not given)	inactive	inactive	inactive	
CON=C1C[C@]2(C[C@@H]3C[C@@H](C/C=C(\C)C[C@@H](C)/C=C/C=C4\CO[C@@H]5[C@H](O)C(C)=C[C@@H](C(=O)O3)[C@]45O)O2)O[C@H](/C(C)=C/C(C)C)[C@H]1C	inactive	inactive	inactive	
CC(=O)OCC(=O)[C@@]1(O)CC[C@H]2[C@@H]3C[C@H](C)C4=CC(=O)C=C[C@]4(C)[C@H]3[C@@H](O)C[C@@]21C	inactive	inactive	inactive	inactive
CCOc1cc(CC(=O)N[C@@H](CC(C)C)c2ccccc2N2CCCCC2)ccc1C(=O)O	inactive	inactive	inactive	
CC1CCCCN1CCCOC(=O)c1ccccc1 (stereo not given)	inactive	inactive	inactive	
C/C=C/C1=C(C(=O)O)N2C(=O)[C@@H](NC(=O)[C@H](N)c3ccc(O)cc3)[C@H]2SC1	inactive	inactive	inactive	
Nc1ccc(N)c([N+](=O)[O-])c1	61.1 µM (active)	24.3 µM (active)		
CCC1OC(=O)C[C@@H](O)[C@H](C)[C@@H](O[C@@H]2O[C@H](C)C[C@H](N(C)C)[C@H]2O)[C@@H](CC=O)C[C@@H](C)C(=O)/C=C/[C@]2(C)OC2C1C (stereo not given in full)	21.1 µM (active)	inactive	21.1 µM (active)	
CC(=O)N[C@@H](C=O)[C@H](O)[C@H](O)[C@@H](O)CO	inactive	inactive	inactive	inactive
